Results filed as inconclusive are left out. The source made the active and inactive calls. Unless noted, the call rests on the fitted dose curve; in most records, active means well fitted curve in the direction sought with a large enough effect; inconclusive means small, poorly fitted or top-dose-only effect, or another doubt; inactive means no such curve, though single readings can be large; an effect the other way counts as inactive or inconclusive.

Test [1] is described as follows: Cytometric Cell-Based qHTS for Inhibitors of the mTORC1 Signaling Pathway in MEF (Tsc2-/-, p53-/-) Cells (AID 2660).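 Further: percent of cells above a phospho-rpS6 to PI ratio cutoff in each well; series mostly up to about 38 µM.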 Summed up: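 Cells are plated, treated with compound for 24 hrs at 37 degree Celsius, then fixed, blocked and immunostained for phospho-rpS6 Ser235/236. Propidium iodide counterstain follows. Per-well % positive cells is derived from the PI-normalized phospho-S6 signal.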

A short description of test [2]: High Content Imaging Cell-Based qHTS for Inhibitors of the mTORC1 Signaling Pathway in MEF (Tsc2-/-, p53-/-) Cells (AID 2666). Summed up: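 Phospho-rpS6 (Ser235/236) immunofluorescence, normalized and scored as % positive cells using rapamycin and DMSO controls, was read in empty-vector Tsc2-/-, p53-/- MEFs after 24 h compound exposure at 37 C; propidium iodide counted cells.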
Background: In qHTS, concentration-response curves come from the screen itself.

The nature of test [3]: High Content Imaging Cell-Based qHTS for Inhibitors of the mTORC1 Signaling Pathway in MEF Cells (AID 2667).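 Further: Tsc2-/- p53-/- MEFs stably re-expressing wild-type Tsc2 exposed 24 h; series mostly up to about 38 µM.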 Summed up: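 WT MEFs (Tsc2-/-, p53-/- re-expressing Tsc2), in DMEM + 10% FBS, were treated with compound for 24 h at 37 C. Cells were then fixed and stained for phospho-rpS6 Ser235/236 with propidium iodide as cell count. Values are % positive cells, with thresholds set against rapamycin-treated cells.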

The nature of test [4]: Cytometry Cell-Based qHTS for Inhibitors of the mTORC1 Signaling Pathway in MEF cells (AID 2668).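 Further: Tsc2-/- p53-/- mouse embryonic fibroblasts stably re-expressing wild-type Tsc2; percent cells positive for phospho-rpS6 Ser235/236 relative to propidium iodide stain; series mostly up to about 38 µM.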 The procedure, abridged: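 Read-out: phospho-rpS6 Ser235/236 immunofluorescence normalized to propidium iodide intensity, scored as % active cells against a rapamycin (7.5 nM) threshold. Cells: Tsc2-/-, p53-/- MEFs stably expressing WT Tsc2, compound-treated 24 hrs at 37 degree Celsius.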

Test [5] can be described thus: Validation screen for small molecules that induce DNA re-replication in MCF 10A normal breast cells (AID 463097). Further: nearly all actives have a fitted effect of over 60% in size. The procedure, abridged: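 250 MCF 10A cells/well; compound pin-transferred; 48 hr, 37 C, 5% CO2; Hoechst 40 min; imaged 405/500-530 nm. Hits = more high-intensity nuclei.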
The target in test [6] is Ubiquitin carboxyl-terminal hydrolase 2 (Homo sapiens) (UniProt O75604). In words: qHTS Validation Assay for Inhibitors of Ubiquitin-specific Protease USP2a Using CHOP2 as the Reporter (AID 463106). Summed up: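 USP2 core (10 nM final) was preincubated with compound 30 min at RT in pH 8.0 Tris/CaCl2/beta-ME/CHAPS buffer. Ub-CHOP2 and reporter substrate (25 nM final each) were then added, with fluorescence (Ex 485/Em 531) read after 60 min. Data were normalized to NEM full inhibition and fitted to concentration-response curves.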
Ubiquitin carboxyl-terminal hydrolase 2 (Homo sapiens), sequence (O75604 whole entry, looked up): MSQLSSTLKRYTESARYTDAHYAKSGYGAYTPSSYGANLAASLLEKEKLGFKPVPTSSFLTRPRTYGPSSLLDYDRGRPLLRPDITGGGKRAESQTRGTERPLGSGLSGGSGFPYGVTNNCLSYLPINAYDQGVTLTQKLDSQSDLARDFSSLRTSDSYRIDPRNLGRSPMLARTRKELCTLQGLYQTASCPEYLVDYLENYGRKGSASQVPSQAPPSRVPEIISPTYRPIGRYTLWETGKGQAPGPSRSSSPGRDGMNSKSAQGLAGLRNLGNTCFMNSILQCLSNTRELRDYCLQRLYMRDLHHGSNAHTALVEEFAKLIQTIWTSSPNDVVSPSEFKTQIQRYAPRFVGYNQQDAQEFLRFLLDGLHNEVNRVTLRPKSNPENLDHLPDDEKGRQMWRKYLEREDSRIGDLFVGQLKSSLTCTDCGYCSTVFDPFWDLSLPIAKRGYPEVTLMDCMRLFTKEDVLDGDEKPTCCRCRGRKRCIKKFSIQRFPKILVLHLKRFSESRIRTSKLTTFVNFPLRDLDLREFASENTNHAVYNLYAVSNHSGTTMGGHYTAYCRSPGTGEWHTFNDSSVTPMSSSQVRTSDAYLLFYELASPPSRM

In test [7] the target is DNA polymerase III PolC-type (Bacillus subtilis (strain 168)) (UniProt P13267). The test can be described thus: qHTS Validation Assay for the Inhibitors of DNA Replication in Gram-Positive Bacteria (AID 485295). Further: potency means the concentration at half of the fitted maximal effect. The procedure, abridged:
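PicoGreen fluorescence (ex 480–485/em 535–540 nm) reports dsDNA synthesized on ssM13Gori template with dNTPs/NTPs. Enzyme: holoenzyme rebuilt from purified PolC, beta subunit, SSB and primase. Compound preincubated before substrate addition; RT throughout.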

Test [8] concerns the target Tumor susceptibility gene 101 protein (Homo sapiens) (UniProt Q99816). The test can be described thus: qHTS Validation Assay for Iinhibitors of HIV-1 Budding by Blocking the Interaction of PTAP/TSG101 (AID 485342; calls by dose curve). The procedure, abridged: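 FP read-out: FITC-PTAP peptide, 50 nM final, binding Tsg101 binding domain, 10 uM final; 20 min r.t.; 10 mM HEPES pH 7.5, 0.15 M NaCl, 0.01% Tween 20, 3 mM EDTA, 0.1 mM TCEP.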

A short description of test [9]: qHTS Validation Assay to Find Inhibitors of Chronic Active B-Cell Receptor Signaling (AID 485345; active means well fitted curve in the direction sought with a large enough effect in the main read-out, with a control signal flat, not every such curve was filed as active). The procedure, abridged: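 TMD8 ABC-DLBCL cells stably carrying doxycycline-inducible IkappaBalpha–green luciferase fusion plus unfused red luciferase; compounds 46 uM to 3 nM, 4 h at 37C with doxycycline. Corrected green/red luminescence ratio normalized to 10 uM MG-132 and basal cell wells; curves fitted.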

Tumor susceptibility gene 101 protein (Homo sapiens), sequence (Q99816 whole entry, looked up, the tested form may be a part): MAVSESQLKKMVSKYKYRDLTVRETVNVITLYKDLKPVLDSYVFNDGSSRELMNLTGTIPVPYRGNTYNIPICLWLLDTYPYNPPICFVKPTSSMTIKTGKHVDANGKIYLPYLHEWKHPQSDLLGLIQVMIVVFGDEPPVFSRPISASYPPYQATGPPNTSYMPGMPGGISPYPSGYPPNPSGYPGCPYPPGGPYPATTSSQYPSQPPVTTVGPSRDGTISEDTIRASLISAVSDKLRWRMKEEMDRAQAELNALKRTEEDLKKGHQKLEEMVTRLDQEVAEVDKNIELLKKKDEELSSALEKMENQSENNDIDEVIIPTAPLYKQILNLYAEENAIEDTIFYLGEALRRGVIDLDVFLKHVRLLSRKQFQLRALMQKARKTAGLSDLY
DNA polymerase III PolC-type (Bacillus subtilis (strain 168)), sequence (P13267 whole entry, looked up): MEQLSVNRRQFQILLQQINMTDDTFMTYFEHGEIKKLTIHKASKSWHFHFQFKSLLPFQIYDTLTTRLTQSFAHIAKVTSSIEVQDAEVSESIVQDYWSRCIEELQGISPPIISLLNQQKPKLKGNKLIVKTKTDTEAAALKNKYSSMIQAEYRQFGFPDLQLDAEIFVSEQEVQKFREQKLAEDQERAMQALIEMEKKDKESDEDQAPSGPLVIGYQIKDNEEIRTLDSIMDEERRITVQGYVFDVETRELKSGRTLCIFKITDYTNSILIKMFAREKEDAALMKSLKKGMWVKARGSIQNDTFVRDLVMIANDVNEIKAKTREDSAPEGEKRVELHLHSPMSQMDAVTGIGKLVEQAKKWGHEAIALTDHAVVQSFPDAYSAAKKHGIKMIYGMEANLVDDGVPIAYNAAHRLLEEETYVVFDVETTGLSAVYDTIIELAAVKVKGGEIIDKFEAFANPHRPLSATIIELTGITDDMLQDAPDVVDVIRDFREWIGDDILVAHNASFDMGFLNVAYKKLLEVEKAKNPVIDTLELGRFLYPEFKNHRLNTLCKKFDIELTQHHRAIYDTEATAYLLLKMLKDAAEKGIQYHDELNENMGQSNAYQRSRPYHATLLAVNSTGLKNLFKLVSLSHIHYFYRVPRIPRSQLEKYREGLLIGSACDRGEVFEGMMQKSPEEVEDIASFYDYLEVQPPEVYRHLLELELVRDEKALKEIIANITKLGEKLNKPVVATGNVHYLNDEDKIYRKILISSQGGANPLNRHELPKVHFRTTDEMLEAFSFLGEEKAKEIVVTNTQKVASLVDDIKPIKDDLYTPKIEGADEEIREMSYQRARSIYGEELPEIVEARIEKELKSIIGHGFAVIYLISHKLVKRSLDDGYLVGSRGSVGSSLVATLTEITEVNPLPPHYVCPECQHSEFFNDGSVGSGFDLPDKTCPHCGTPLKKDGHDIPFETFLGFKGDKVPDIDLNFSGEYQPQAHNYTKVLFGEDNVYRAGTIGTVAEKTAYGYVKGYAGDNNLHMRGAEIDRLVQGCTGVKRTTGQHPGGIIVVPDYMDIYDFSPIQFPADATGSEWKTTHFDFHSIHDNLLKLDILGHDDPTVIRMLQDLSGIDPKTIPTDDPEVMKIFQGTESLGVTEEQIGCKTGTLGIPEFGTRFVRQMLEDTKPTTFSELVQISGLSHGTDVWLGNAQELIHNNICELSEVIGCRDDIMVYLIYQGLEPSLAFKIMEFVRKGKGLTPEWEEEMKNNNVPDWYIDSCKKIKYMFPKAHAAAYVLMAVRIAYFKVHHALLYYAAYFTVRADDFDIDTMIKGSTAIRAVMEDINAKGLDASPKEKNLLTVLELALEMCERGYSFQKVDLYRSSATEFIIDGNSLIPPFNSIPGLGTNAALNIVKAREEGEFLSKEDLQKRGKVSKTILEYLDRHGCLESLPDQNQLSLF

For `O=C(O)Cc1c[nH]c2ccc(O)cc12`, the result in test [1] and in test [8] was inactive. For the same molecule, the Potency result in test [2], in test [3], in [4], in test [5], in test [6] and in test [7] was “inactive” throughout.

On to `CNc1cc(NS(=O)(=O)c2ccc(N)cc2)nc(NC)n1`, for which the result in test [1] and in [8] was inactive. Moreover, the Potency result in test [2], in test [3], in test [4], in [5], in test [6] and in test [7] was “inactive” throughout.

With `COc1cc(CC(=O)O)ccc1O`, the result in [1] and in test [8] was inactive. For the same molecule, the Potency result in test [2], in test [3], in [4], in test [5], in test [6] and in test [7] was “inactive” throughout.

Take `O=c1cc(O)cc(/C=C/c2ccc(O)c(O)c2)o1`: the molecule was classed as inactive in test [1] and in test [8]. Besides, the Potency entry in test [2], in test [3], in test [4], in test [5] and in test [6] was “inactive” each time. Also, in test [7], the Potency is 21.2 µM (active).

As for `CCCCOc1cc(CC2CNC(=O)N2)ccc1OC` (stereo not given), the result in test [1] and in [8] was inactive. The Potency result in test [2], in [3], in test [4], in [5], in [6] and in test [7] was “inactive” in each case.

On to `O=C(O)c1cc(=O)cc(C(=O)O)[nH]1`, for which the call in [1] and in test [8] was inactive. Moreover, the Potency entry in test [2], in test [3], in test [4], in [5], in test [6] and in test [7] was “inactive” each time.

Turning to `C[N+](C)(C)CC=O`, the outcome in test [1] and in [8] was inactive. For the same molecule, the Potency result in test [2], in test [3], in test [4], in [5], in [6] and in test [7] was “inactive” each time.

As to `Cn1c(=O)c2[nH]c(-c3ccc(S(=O)(=O)O)cc3)nc2n(C)c1=O`, the molecule was classed as inactive in test [1] and in [8]. Besides, the Potency entry in test [2], in [3], in test [4], in test [5], in test [6] and in [7] was “inactive” each time.

Turning to `O=C(O)/C=C/c1ccc(O)c(O)c1`, the call in test [1] and in test [8] was inactive. Also, the Potency entry in test [2], in test [3], in test [4], in test [5], in test [6] and in test [7] was “inactive” in each case.

`COc1ccccc1N1CCN(CCCCN2C(=O)c3ccccc3C2=O)CC1`: the molecule was classed as inactive in test [1] and in test [8]. Also, the Potency result in test [2], in test [3], in [4], in [5], in [6] and in test [7] was “inactive” each time.

Consider `N#Cc1cc2nc(O)c(O)nc2cc1[N+](=O)[O-]`, for which the result in [1], in [8] and in [9] was inactive. Moreover, the Potency entry in [2], in test [3], in test [4], in [5], in test [6] and in [7] was “inactive” in each case.

On to `CSC(N)=NCCC[C@H](N)C(=O)O`, for which the call in test [1], in test [8] and in test [9] was inactive. The Potency entry in test [2], in test [3], in test [4], in [5], in test [6] and in test [7] was “inactive” throughout.

`NC(N)=[N+]1CCc2ccccc2C1`: the molecule was classed as inactive in test [1] and in test [8]. The Potency entry in test [2], in test [3], in [4], in [5], in test [6] and in test [7] was “inactive” each time.

Turning to `O=C(O)c1ccccc1Nc1cccc(OCc2ccc3ccccc3n2)c1`, the molecule was called inactive in [1] and in test [8]. The Potency result in test [2], in test [3], in [4], in test [5], in [6] and in test [7] was “inactive” in each case.

As to `NC(=O)CNCCC(c1ccccc1)c1ccccc1`, the call in test [1], in [8] and in test [9] was inactive. The Potency result in test [2], in [3], in test [4], in test [5], in test [6] and in [7] was “inactive” in each case.

On to `O=C(O)c1cc2cc(F)ccc2[nH]1`, for which the molecule was classed as inactive in test [1], in test [8] and in [9]. The Potency result in test [2], in test [3], in [4], in test [5], in test [6] and in [7] was “inactive” in each case.

For `N[C@H]1CONC1=O`, the molecule was called inactive in test [1], in [8] and in [9]. Besides, the Potency result in test [2], in [3], in test [4], in test [5], in test [6] and in [7] was “inactive” in each case.

`N[C@@H](CCCC(=O)O)C(=O)O`: the outcome in test [1], in test [8] and in test [9] was inactive. The Potency result in test [2], in test [3], in test [4], in [5], in test [6] and in test [7] was “inactive” each time.

Take `NCC(O)(CS(=O)(=O)O)c1ccc(Cl)cc1` (stereo not given): the result in test [1], in test [8] and in test [9] was inactive. Further, the Potency entry in test [2], in [3], in test [4], in [5], in test [6] and in [7] was “inactive” throughout.

Consider `CNc1ncnc2c1ncn2[C@H]1C[C@H](OP(=O)(O)O)[C@@H](COP(=O)(O)O)O1`, for which the molecule was called inactive in test [1] and in test [8]. Moreover, the Potency entry in test [2], in test [3], in [4], in test [5], in test [6] and in test [7] was “inactive” throughout.

With `CC(C)(C)NCC(O)COc1cccc2[nH]c(=O)[nH]c12` (stereo not given), the outcome in test [1], in test [8] and in test [9] was inactive. Moreover, the Potency result in test [2], in [3], in test [4], in test [5], in [6] and in [7] was “inactive” throughout.

For the molecule `Nc1nc2[nH]c(=O)cnc2c(=O)[nH]1`, the molecule was called inactive in [1], in test [8] and in test [9]. The Potency entry in test [2], in test [3], in test [4], in test [5], in test [6] and in test [7] was “inactive” in each case.

As to `NC(N)=N[C@@H](CCC(=O)O)C(=O)O`, the molecule was classed as inactive in test [1], in test [8] and in [9]. Further, the Potency result in test [2], in [3], in test [4], in [5], in test [6] and in [7] was “inactive” each time.

Consider `COc1ccc(C(=O)NCc2cccnc2)cc1C(=O)NCc1cccnc1`, for which the result in test [1], in test [8] and in test [9] was inactive. Besides, the Potency entry in test [2], in test [3], in [4], in [5], in test [6] and in [7] was “inactive” each time.

In the case of `OC[C@H]1O[C@@H](n2cnc3cncnc32)[C@H](O)[C@@H]1O`, the molecule was classed as inactive in test [1], in test [8] and in test [9]. The Potency result in [2], in test [3], in test [4], in [5], in [6] and in test [7] was “inactive” in each case.

Regarding `Clc1nccc2c1ccc1ccccc12`, the call in test [1], in test [8] and in test [9] was inactive. Besides, the Potency result in test [2], in test [3], in test [4], in test [5], in test [6] and in [7] was “inactive” throughout.

Regarding `NCCCCN=C(N)N`, the molecule was called inactive in test [1], in test [8] and in test [9]. Besides, the Potency entry in test [2], in test [3], in test [4], in [5], in [6] and in test [7] was “inactive” in each case.

The values above are taken from PubChem BioAssay (NCATS).
